Results reported in PubChem BioAssay (NCI).
About 83,000 compounds went through this panel and 20% of them were active in at least one assay; those are over-represented in the sample as a whole.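 Method: cells in 96-well plates; compound added at one concentration; 48 h incubation; percent growth measured; values under 10 scored active.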 Calls of active or inactive are those of the source.

What follows are molecules tested on NCI-H23 lung (assay: NCI-60 one-dose screen, 48 h (100 = growth as untreated, 0 = no growth, -100 = all killed)). Details: 10 µM.
With `COc1ccc(-c2ccccc2)cc1C(=O)c1ccc(-c2ccccc2)cc1` the growth was 73.6% (inactive). `O=C1CC[C@@H](C(=O)N[C@H]2CSSC[C@@H](C(=O)N/C=C/c3ccc(O)cc3)NC(=O)[C@H](Cc3ccccc3)NC(=O)[C@@H]3CCCN3C(=O)[C@@H]3CCCN3C2=O)N1` was tested, and the growth was 96.5% (inactive). For `COc1ccc2nc(C)cc(Nc3ccc(Cl)cc3)c2c1`, the growth was 104% (inactive). For `CC(=O)OC1Oc2ccccc2-c2oc(=O)c(-c3cc(=O)oc4cc(O)ccc34)cc21` (stereo not drawn), the growth was 80.8% (inactive). With `O=C(NCCc1nccs1)c1cnc2c(S)cccc2c1` the growth was 34.2% (inactive). `COc1ccccc1Cn1cc2c(c1-c1ccccc1)CCc1cnoc1-2` was tested, and the growth was 36.9% (inactive). `FC(F)(F)c1ccc(-c2cnc(Cl)nc2NC2CCCCCC2)cc1` was tested, and the growth was 25.8% (inactive). For `C[C@]12CC[C@H]3[C@@H](CCC4=CC(=O)CC[C@@]43C)[C@@H]1CC[C@@H]2c1csc(N)n1`, the growth was 36.2% (inactive). In the case of `COc1ccc(COC(=O)CC(C)C)cc1`, the growth is reported as 93.1% (inactive). `CCOC(=O)c1cc2c(n1Cc1ccccc1)-c1oncc1CC2` was tested, and the growth was 89.5% (inactive). `CCCCCCCCCCCCCCCCCBr` was tested, and the growth was 106% (inactive). In the case of `CS(=O)(=O)Nc1ccc([N+](=O)[O-])cc1Oc1ccccc1`, the growth is reported as 92.6% (inactive). For `Oc1ccccc1-c1nnc(Cn2c(Cc3cccc4ccccc34)nc3ccccc32)o1`, the growth was 90.8% (inactive). For `O=NN(CC(=O)N/N=C/C=C\c1ccccc1)CC(=O)N/N=C/C=C/c1ccccc1`, the growth was 112% (inactive). In the case of `O=C(OCc1ncc(-c2ccc(C(F)(F)F)cc2)c(NC2CCCCCC2)n1)c1c(F)c(F)c(F)c(F)c1F`, the growth is reported as 63.1% (inactive). For `Cc1cc(O)c(C2=NN(c3ccc(S(N)(=O)=O)cc3)C(c3ccc(N(C)C)cc3)C2)c(C)c1Cl` (stereo not drawn), the growth was 79.3% (inactive). In the case of `C=CCNC(=S)NN`, the growth is reported as 98.2% (inactive). With `O=C(Nc1ccc(OS(=O)(=O)Cc2ccccc2)cc1)C12CC3CC(CC(C3)C1)C2` the growth was 84.8% (inactive). `Cc1cc(C(C)(C)CC(C)(C)C)ccc1OCCOCC[N+](C)(C)Cc1ccccc1` was tested, and the growth was -20% (active). In the case of `Oc1cc(O)c(Br)cc1Br`, the growth is reported as 110% (inactive). In the case of `C/C(=N/NC(=O)c1sc(=S)n(C)c1N)c1cc2cc(Cl)ccc2o1`, the growth is reported as 97.9% (inactive). With `CCOC(=O)CSC(=S)SCC(=O)OCC` the growth was 110% (inactive). `Cc1c(C(=O)N[C@H](CO)Cc2ccccc2)[nH]c2ccc(Cl)cc2c1=O` was tested, and the growth was 101% (inactive). In the case of `Cc1ccc2c(c1)-c1cc(C)nn1-c1ccc(C#N)cc1O2`, the growth is reported as 78.2% (inactive). `CCOC(=O)c1cc(-c2ccccc2)nc(N)n1` was tested, and the growth was 99.5% (inactive). `COc1cccc2c1O/C(=C\c1ccc([N+](=O)[O-])s1)C2=O` was tested, and the growth was 71.8% (inactive). In the case of `CCN(CC)CC(O)CNc1ccnc2cc(Cl)c(Cl)cc12` (stereo not drawn), the growth is reported as 102% (inactive). In the case of `N#C/C(=C\N1C(=O)/C(=C/c2cccc([N+](=O)[O-])c2)SC1=S)c1nc2ccccc2s1`, the growth is reported as 68.9% (inactive). `COc1cc(/C=C/C(=O)c2cc(-c3ccccc3)ccc2O)cc(OC)c1OC` was tested, and the growth was 66.3% (inactive). With `Cc1cccc2c(Nc3ccc(NS(C)(=O)=O)cc3)c3ccc([N+](=O)[O-])cc3nc12` the growth was -17.6% (active). With `COc1ccc(/C=C2\SC(=S)N(CCCN3CCOCC3)C2=O)c(OC)c1` the growth was 98.9% (inactive). With `Oc1ccc(/C=N\Nc2ccccn2)c(O)c1` the growth was 1.98% (active). For `O=C(NCCCl)c1cc(Cl)cc(Cl)c1`, the growth was 103% (inactive). In the case of `O=S(=O)(NCCO)c1ccc(OCCOc2ccc(S(=O)(=O)NCCO)cc2)cc1`, the growth is reported as 96.6% (inactive). In the case of `CCCCCCCCCCCCc1ccc(C(=O)/C=C/C(=O)O)cc1`, the growth is reported as 78.6% (inactive). `CCOC(=O)/C(C#N)=C(/C)C1CC1` was tested, and the growth was 109% (inactive). For `O=C1CC(c2cccc(-c3cccnc3)c2)=Nc2ccc(Br)cc2N1`, the growth was 44.4% (inactive). `COc1cc(NS(C)(=O)=O)ccc1Nc1c2ccc(Cl)cc2nc2c(OC)cccc12` was tested, and the growth was -23.6% (active).
